USP1-UAF1 inh: blocks the human USP1/UAF1 deubiquitinase complex; O94782; recombinant USP1/UAF1, Ub-Rhodamine cleavage fluorescence; Potency, µM (titrated, usually from 57.1 µM), for inactives: top-dose activity change, negative = inhibition, most hits filed as inhibitors; 390,000 compounds, 0.23% hits; AID 743255; note: potency is the fitted concentration of half-maximal effect; nearly all actives have a fitted effect of over 60% in size
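In this screen, compounds sit with the deubiquitinase complex (1nM) for 15 min at room temperature before Ub-Rho is added at 150nM final. Fluorescence rise is then followed for 6 reads every 60 seconds.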
VDR inh: inhibitors of human vitamin D receptor. VDR-SRC2-3 peptide fluorescence polarization, 2 h. 400,000 compounds, 0.93% hits. Potency, µM, for the others: max response, negative = inhibition, usual class: inhibitors; note: potency is the fitted concentration of half-maximal effect
Target sequence (P11473 whole entry, looked up): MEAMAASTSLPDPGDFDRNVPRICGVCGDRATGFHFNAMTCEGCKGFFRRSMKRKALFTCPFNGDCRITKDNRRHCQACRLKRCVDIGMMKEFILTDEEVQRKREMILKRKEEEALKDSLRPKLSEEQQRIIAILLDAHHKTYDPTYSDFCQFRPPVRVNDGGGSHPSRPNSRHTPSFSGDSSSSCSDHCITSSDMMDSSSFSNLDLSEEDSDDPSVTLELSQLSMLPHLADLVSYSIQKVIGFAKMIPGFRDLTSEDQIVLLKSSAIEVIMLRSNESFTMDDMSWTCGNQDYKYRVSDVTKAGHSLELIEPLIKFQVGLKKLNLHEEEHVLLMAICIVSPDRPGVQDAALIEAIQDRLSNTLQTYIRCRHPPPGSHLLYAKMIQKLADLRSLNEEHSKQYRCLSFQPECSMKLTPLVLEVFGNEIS
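Measured by FP: displacement of SRC2-3 coactivator peptide from VDR by library compounds, following a two-hour ambient incubation.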
PLK1 PBD block: PLK1 (human) polo-box domain binding inhibition; Plk1 PBD binding of FITC phosphopeptide, fluorescence polarization; 360,000 compounds, 2.8% hits; P53350; Potency, µM, for inactives: max response, negative = inhibition, usual class: inhibitors; note: potency is the fitted concentration of half-maximal effect; series mostly up to about 57 µM; nearly all actives have a fitted effect of over 65% in size
USP2a block: inhibitors of human ubiquitin-specific protease USP2a | O75604 | USP2 core, Ub-CHOP2 coupled fluorogenic reporter, 485/531 | Potency, µM (titrated, usually from 38.3 µM), inactives show at the highest dose activity change, negative = inhibition, most hits filed as inhibitors | 330,000 compounds, 0.01% hits | AID 463254;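 note: potency is the fitted concentration of half-maximal effect; plate controls were DMSO wells for no effect and full inhibition by NEM control for full effect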
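Cell-free coupled assay: 10nM USP2 core preincubated 30min RT with compound in Tris-HCl pH 8.0/CaCl2/CHAPS buffer, then 25nM Ub-CHOP2 and 25nM reporter substrate; fluorescence (Ex 485/Em 531) read after 60min RT, normalized to NEM inhibition, concentration-response curves fitted.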
FBPA coupling cs: counter-screen for Giardia aldolase inhibitors: coupling enzyme system; coupling enzyme system counterscreen, AmpLite Red fluorescence; activity change, negative = inhibition, % at 58.2 µM, hits read low; 290,000 compounds, 0.67% hits; AID 2472; in the data active = activity change below about -30%
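First, compound is pin-transferred into glyceraldehyde-3-phosphate coupling-enzyme reagent at 57.5 uM final and held 10 min at RT. Next, substrate, coupling system and AmpLite Red are added. After 20 min RT, fluorescence (525/598 nm) is read.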
GALK inhibitor: blocks human galactokinase activity; P51570; Purified GALK, Kinase-Glo residual ATP luminescence; Potency, µM (doses to about 57.5 µM), for the others: top-dose activity change, negative = inhibition, actives largely listed as inhibitors; 270,000 compounds, 0.007% hits; AID 1868; note: potency is the fitted concentration of half-maximal effect
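5 nM enzyme, 35 uM ATP, 100 uM galactose, 20 mM HEPES pH8.0, 5 mM MgCl2; 1 h RT; residual ATP by Kinase-Glo Plus luminescence, qHTS format.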
* = called active by the depositor; u = inconclusive; x = not tested or not shown; ! = not active in a repeat. The list is not random: actives were taken first. Their share in the collection is about 3.2%. Unless noted, calls come from the whole dose curve; as a rule, active = well fitted curve in the direction sought with a large enough effect; inconclusive = small, poorly fitted or top-dose-only effect, or another doubt; inactive = no such curve, though single readings can be large; an effect the other way counts as inactive or inconclusive. Unless noted, % is set by controls: 0 for no effect and ±100 for the full control effect.

SMILES	USP1-UAF1 inh	VDR inh	PLK1 PBD block	USP2a block	FBPA coupling cs	GALK inhibitor
O=[N+]([O-])c1cccc(/C=N/n2c(COc3ccccc3)n[nH]c2=S)c1	-2%	-24%	u	-2%	-15	-1%
[O-]/C(=C(\C(=S)Nc1ccc(SC(F)F)cc1)[n+]1ccccc1)c1ccc(Cl)cc1Cl	-27%	1%	-4%	3%	1	0%
CC1(c2ccc3ccccc3c2)NC(=O)N(CC(=O)N2CCN(Cc3ccccc3)CC2)C1=O (centres undefined)	1%	26%	-4%	3%	x	x
N#Cc1c(N)n[nH]c1-c1cc2c([nH]1)CCCC2	-5%	-6%	6%	4%	-1	-3%
O=C(O)c1ccc(-c2ccccc2Cl)o1	-7%	141µM*!	-10%	-7%	20	1%
Cc1cccc(-n2c(N)cc(=O)[nH]c2=S)c1	-11%	22%	-13%	1%	-1	3%
O=C(Cn1nc(-c2ccco2)ccc1=O)Nc1ccc(Br)cc1	-21%	u	21µM*	0%	1	7%
N#Cc1c(NC(=O)c2ccccc2Cl)n(Cc2ccccc2)c2nc3ccccc3nc12	25µM*	u	15µM*	-1%	-39*	-8%
CCCCn1c(NC(=O)c2ccccc2Cl)c(C#N)c2nc3ccccc3nc21	14µM*	45µM*	27µM*	3%	-26	-19%
COC(=O)CCC(=O)OC1(C)C(=O)C2=CN(C3CC3)C(c3ccc(OC)cc3)=CC2=C(Br)C1=O (centres undefined)	22µM*	u	27µM*	x	-22	x
O=C(O)c1cccc(CSc2nc(-c3ccccc3)cc(C(F)(F)F)n2)c1	-4%	-26%	u	2%	15	-1%
c1ccc2oc(-c3csc(NCC4CCCO4)n3)cc2c1 (centres undefined)	-2%	79µM*	-25%	2%	1	16%
CCCCn1c(NS(=O)(=O)c2ccc(C)cc2)c(S(=O)(=O)c2ccccc2)c2nc3ccccc3nc21	28µM*	u	9.5µM*	1%	-53*	-7%
CCCc1nnc(NS(=O)(=O)c2ccccc2)s1	-14%	8%	-12%	5%	-6	x
Cc1ccc2occ(/C=N/NC(=O)[C@@H](N)Cc3ccccc3)c(=O)c2c1	-5%	-14%	-6%	-1%	-1	x
COc1ccccc1-c1cc(C(=O)NCCc2ccccc2)no1	-25%	-14%	27µM*	6%	-5	3%
COc1ccc(NC(=O)NCCN2CCN(c3cccc(Cl)c3)CC2)cc1	-17%	-7%	-5%	1%	-32*	1%
COc1ccc(Cl)cc1NC(=O)COC(=O)c1cc(C)oc1C	-14%	5%	4%	5%	x	x
CCC(C)(C)NC(=O)C(c1ccc(C)cc1)N(CCN1CCOCC1)C(=O)CNC(=O)c1cccs1 (centres undefined)	-7%	-9%	30µM*	-2%	2	1%
CC(=O)c1ccc(S(=O)(=O)N2CCCC(N(C)CCc3ccccc3)C2)cc1 (centres undefined)	-19%	9%	-21%	-2%	1	0%
Nc1nc(SCC(=O)N2CCCCC2)[nH]c(=O)c1NC(=O)c1ccccc1F	-6%	-15%	-7%	2%	x	-5%
COC(=O)[C@@]1(Cc2ccc(F)cc2)[C@@H]2C(=CC(=O)[C@H]2CC(=O)C(=O)N2CCCC2)CN1C(=O)c1ccccc1	x	x	x	x	-1	x
COc1cc(NC(=O)c2ccc3c(c2)OCO3)ccc1NC(=O)C(C)C	-19%	3%	30µM*	1%	0	5%
O=C(Cn1c(=O)sc2ccccc21)NCc1ccccn1	-5%	-21%	21µM*	1%	-1	-2%
O=S(=O)(c1ccc2oc(=S)[nH]c2c1)N1CCOCC1	-15%	u	2.7µM*	1%	x	x
SMILES	USP1-UAF1 inh	VDR inh	PLK1 PBD block	USP2a block	FBPA coupling cs	GALK inhibitor
CCOC(=O)c1sc(N/N=C/c2cccc(C)c2)nc1C	-20%	3%	-9%	-2%	-2	-6%
Oc1c(Br)cc(Br)c2cccnc12	-18%	u	-23%	x	-8	x
Oc1ccc(C(=S)N2CCCCC2)cc1	-8%	-13%	19µM*	-1%	1	-1%
CCN(CC)c1ccc(/C=N/Nc2ccccc2)c(O)c1	u	79µM*	u	4%	-14	2%
COc1ccc(-c2csc(/C(C#N)=C\c3ccc(OC)c([N+](=O)[O-])c3)n2)cc1	-16%	-2%	-5%	-2%	0	2%
Cc1ccc(CS(=O)Cc2ccc(C(=O)NCc3ccccc3Cl)o2)cc1 (centres undefined)	-20%	11%	-12%	2%	x	-4%
COc1ccccc1-c1cc(-c2ccc(C)cc2)nc(SCc2nnc(-c3ccccc3)o2)c1C#N	-19%	u	21µM*	1%	1	1%
CCOC(=O)CSc1[nH]c(=O)cc(C)c1C#N	-9%	-17%	-9%	0%	6	-3%
FC(F)(F)c1cccc(NC(=S)N(CCCN2CCCC2)Cc2cccn2Cc2ccc(Cl)cc2)c1	-8%	-4%	-11%	1%	1	-1%
CC(C)(C)c1ccc(S(=O)(=O)/C=C/C#N)cc1	x	6.3µM*	x	x	x	x
CCN(CC)CCNC(=O)c1ccc2c(c1)sc1nc(-c3ccc(F)cc3)cn12	15%	10%	x	x	x	x
CCOC(=O)Cc1csc(N/N=C\c2cccc(Br)c2)n1	-18%	u	24µM*	-7%	-1	-1%
Cc1ccc(C(=O)Oc2csc(=S)n2C(=O)c2ccc(C)cc2)cc1	-7%	-30%	3µM*	1%	0	-3%
CCOC(=O)c1ccc(/C=C2/C=C(c3ccccc3)N(c3ccc(Cl)c(C(=O)O)c3)C2=O)cc1	25µM*	u	18%	5%	7	x
Clc1ccc(Sc2cc(N3CCOCC3)nc(-c3ccccc3)n2)cc1	-5%	0%	-8%	0%	2	-3%
CCCCc1[nH]nc2c1C1(C(=O)N(CC)c3ccccc31)C(C#N)=C(N)O2 (centres undefined)	-10%	9%	-5%	0%	1	1%
COC1=CC(=O)c2c(ccc3ncnc(N)c23)C1=O	0.89µM*	u	-10%	x	x	x
CN1CCN(CCCOc2ccc(-c3ccccc3)cc2)CC1	0%	-19%	21µM*	3%	1	3%
O=C(CCNC(=O)c1ccccc1Cl)N/N=C\c1ccc(O)cc1	-13%	22µM*	12µM*	0%	-21	1%
Cn1c(Sc2ccc([N+](=O)[O-])cc2C(F)(F)F)nnc1-c1ccccc1	-19%	-5%	-3%	0%	3	-1%
CCCNc1c(NS(=O)(=O)c2ccc(NC(=O)CC)cc2)c(=O)oc2ccccc12	-21%	7%	-2%	4%	x	-2%
COc1cc(/C=C2\C(=N)N3N=C(S(C)(=O)=O)SC3=NC2=O)ccc1OCCOc1ccc(C)cc1	-28%	8%	u	2%	6	x

Assay outcomes (PubChem)
